Screening data: PubChem, National Center for Advancing Translational Sciences (NCATS)
In the library only some 4.2% were active in any assay of this set; here they are far more common.
12-LOX inh: inhibitors of human 12S-lipoxygenase ALOX12; purified 12hLO, xylenol orange hydroperoxide absorbance; actives 1.1% (n = 580,000); P18054; Potency, µM (doses to about 108 µM), for the others: at the highest dose activity change, negative = inhibition, usual class: inhibitors
Target sequence (P18054 whole entry, looked up): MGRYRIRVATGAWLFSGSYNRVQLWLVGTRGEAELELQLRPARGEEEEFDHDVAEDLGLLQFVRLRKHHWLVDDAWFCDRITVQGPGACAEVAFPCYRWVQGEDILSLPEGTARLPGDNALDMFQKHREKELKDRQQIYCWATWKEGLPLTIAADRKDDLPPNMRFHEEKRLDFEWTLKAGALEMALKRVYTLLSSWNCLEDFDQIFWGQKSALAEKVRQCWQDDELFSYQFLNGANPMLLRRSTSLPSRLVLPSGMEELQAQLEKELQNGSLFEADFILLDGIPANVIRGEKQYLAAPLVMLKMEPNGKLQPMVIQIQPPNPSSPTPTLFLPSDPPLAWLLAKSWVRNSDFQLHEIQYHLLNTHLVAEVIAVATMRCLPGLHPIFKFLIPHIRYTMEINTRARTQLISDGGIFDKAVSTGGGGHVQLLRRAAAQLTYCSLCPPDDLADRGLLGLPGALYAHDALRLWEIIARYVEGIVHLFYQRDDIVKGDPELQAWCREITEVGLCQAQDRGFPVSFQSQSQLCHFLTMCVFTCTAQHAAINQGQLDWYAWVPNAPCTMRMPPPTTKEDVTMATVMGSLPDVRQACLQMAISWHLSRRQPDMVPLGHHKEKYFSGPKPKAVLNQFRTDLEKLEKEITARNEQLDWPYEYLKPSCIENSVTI
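Purified human 12hLO (150 nM final) in 25 mM Hepes, 0.01% Triton X-100, pH 7.0 was preincubated 15 min at room temperature with compound. Then 40 uM arachidonic acid was added, 30 min. Hydroperoxide was read by Fe-XO absorbance ratio 573/405 nm.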
PLK1 PBD inh: blocks phosphopeptide binding to human PLK1 polo-box domain; P53350; Potency, µM, for inactives: max response, negative = inhibition, hits mostly inhibitors; actives 2.8% (n = 360,000); AID 720504; Plk1 PBD binding of FITC phosphopeptide, fluorescence polarization; also: series mostly up to about 57 µM; nearly all actives have a fitted effect of over 65% in size
Sfp PPTase inh: blocks B. subtilis Sfp PPTase activity. Biochemical Sfp PPTase activity, qHTS. Potency, µM, without a hit: largest response in the series, negative = inhibition, actives largely listed as inhibitors. actives 3.5% (n = 310,000);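 also: the enzyme is Sfp with the accession as filed and its product quenches rhodamine fluorescence; 0% = enzyme reaction without inhibitor and -100% = no enzyme wells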
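Fluorescence-quenching assay with 15 nM Sfp, 5 uM rhodamine-CoA and 12.5 uM BHQ-2-labelled ybbR peptide in pH 7.6 Hepes/MgCl2 buffer. Enzyme was pre-incubated with compound for 15 min at room temperature. Rate was taken from the 30-min fluorescence change (525/598 nm).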
VDR inhibitor: blocks the human vitamin D receptor | P11473 | actives 0.93% (n = 400,000) | VDR-SRC2-3 peptide fluorescence polarization, 2 h | AID 504847 | Potency, µM, for inactives: max response, negative = inhibition, usual class: inhibitors
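Compounds are added to VDR with labelled SRC2-3 coactivator peptide and held 2 h at room temperature. Inhibition of the VDR–peptide interaction is then read as a change in fluorescence polarization.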
* = called active by the depositor; ? = inconclusive; / = no result shown; ! = not confirmed by another sample; [ ] = dose if it differs, or a comment. Calls follow the shape of the dose curve; as a rule, active = well fitted curve in the direction sought with a large enough effect; inconclusive = small, poorly fitted or top-dose-only effect, or another doubt; inactive = no such curve, though single readings can be large; an effect the other way counts as inactive or inconclusive. Unless noted, % is scaled to controls: 0 for no effect and ±100 for the full control effect; potency is read from the fitted curve at half-maximal effect.

SMILES	12-LOX inh	PLK1 PBD inh	Sfp PPTase inh	VDR inhibitor
COc1ccc(CN2C(=O)/C(=C/c3ccc(-c4ccc(Cl)c(C(=O)O)c4)o3)SC2=S)cc1	/	/	50µM*	/
CC(C(=O)N1CCOCC1)c1ccc([N+](=O)[O-])cc1 (stereo not given)	-2%	-12%	16%	-22%
CCC(C(=O)Nc1cccc(-c2cn3cccnc3n2)c1)c1ccccc1 (stereo not given)	-18%	/	/	16%
Cc1cccc(C(=O)NC(=S)NNC(=O)COc2c(C)cccc2C)c1	25µM*	-21%	-15%	-4%
CC(C)(C)c1cccc(CN2CCC3(CCNCC3)C2)c1O	17%	/	/	/
N#Cc1c(NC(=S)NC(=O)c2ccccc2)sc2c1CCCC2	-4%	?	?	?
CC(=O)Oc1cc2c(cc1Cl)C(c1cccs1)CC1(CC(C)(C)NC(=S)N1)O2 (stereo not given)	32µM*	-6%	0%	?
COc1ccc(CCN(Cc2cc3ccc(C)cc3n3nnnc23)C(C)=O)cc1OC	-2%	3.4µM*	9%	40µM*
Cc1cccc(OCC(=O)NCCc2nc3ccccc3[nH]2)c1C	9%	/	/	-26%
CC(=O)c1ccc2c(c1)C1C=CCC1C(C(=O)O)N2 (stereo not given)	?	7.5µM*	-20%	-16%
N/C(=N\OC(=O)Cc1ccccc1)c1ccccn1	-17%	12µM*	14%	-5%
COc1ccc(/C=N\Nc2ccc([N+](=O)[O-])cc2[N+](=O)[O-])c(C(=O)O)c1OC	?	-3%	79µM*	-16%
Cc1ccc(/C=N/n2c(-c3cccc(Cl)c3)n[nH]c2=S)o1	?	?	-8%	7%
O=C(O)c1cccc(NC(=S)N/N=C/c2ccccc2OCc2ccc(Br)cc2)c1	16µM*	24µM*	-16%	?
Cc1ccc(NC(=O)CN2C(=O)/C(=C3\SC(=S)N(C4CCS(=O)(=O)C4)C3=O)c3ccccc32)cc1 (stereo not given)	-22%	-11%	-3%	-4%
Cn1cnc([N+](=O)[O-])c1S(=O)(=O)Oc1ccccc1	3%	?	/	25µM*
NC(=O)[C@H]1C[C@@H](O)[C@H](O)[C@H]2[C@@H]1SC(=Nc1ccc(Cl)cc1)N2CC1CCCCC1	28µM*	/	/	/
COc1ccc(N2C(=O)CC(NCc3cccs3)C2=O)cc1 (stereo not given)	?	-1%	12%	-7%
CN(CC(=O)Nc1cccc(F)c1)C(=O)c1cccnc1Sc1ccccc1	7%	-5%	/	-13%
CCCCC1=CC2=CC(=O)C(C)(OC(=O)CC)C(=O)C2=CN1CCOC (stereo not given)	/	-17%	4%	-16%
Nc1sc2c(c1C(=O)NCCc1ccccc1)CCC2	0%	?	?	?
Cn1cc(Br)c(NC(=O)/C=C/C(=O)O)n1	?	-12%	8.9µM*	-18%
Clc1cccc(CSc2nnc(-c3cccnc3)n2Cc2ccco2)c1	-28%	-11%	50µM*	8%
COc1ccc(C2=Nn3c(nnc3-c3ccco3)SC2)cc1	2%	-3%	-26%	-4%
N#Cc1c(N2CCN(C(=O)c3ccco3)CC2)nc(-c2ccccc2)c2c1CCCC2	?	-15%	45µM*	-9%
SMILES	12-LOX inh	PLK1 PBD inh	Sfp PPTase inh	VDR inhibitor
CCc1[nH]c(=O)[nH]c1C(C)S(=O)(=O)c1ccc(C)cc1 (stereo not given)	-21%	12µM*	20µM*	-14%
Cc1ccccc1NC1=C/C(=N\S(=O)(=O)c2ccc(C(=O)O)cc2)c2ccccc2C1=O	?	-28%	-28%	?
O=C(O)C(c1c[nH]c2cc(F)ccc12)N1CCN(Cc2cccc3ccccc23)CC1 (stereo not given)	40µM*	/	/	/
COc1ccccc1C(=O)C1CCCN(C(=O)c2ccco2)C1 (stereo not given)	18%	-15%	12%	-15%
Cc1ccc(-n2c(C)cc(/C([O-])=C(/C(=S)Nc3ccc(F)c(Cl)c3)[n+]3ccccc3)c2C)cc1	-44%	-11%	56µM*	18%
Cc1cc(C(=O)NC(=S)Nc2ccccc2N2CCCC2)ccc1[N+](=O)[O-]	-2%	1%	0%	-15%
Cc1ccc(NC(=O)CSc2ccc3nnc(-c4cccnc4)n3n2)cc1	12%	-4%	10%	2%
CC(C)C[C@@H](CNCC(=O)[C@H](Cc1ccccc1)NC(=O)c1[nH]cnc1C(=O)N[C@H](CN)CC(C)C)NC(=O)c1nc[nH]c1C(=O)N[C@@H](CC(=O)O)C(=O)O	?	34µM*	/	?
CC(=O)Nc1ccc(C(=O)NNC(=O)C2CC2)cc1	15%	1%	-6%	-11%
COc1ccc(Cl)cc1-n1c(N)c(C(N)=O)sc1=S	?	12µM*	16µM*	79µM*
OCCCc1cn(-c2ccccc2)c2ccccc12	-2%	0%	19%	1%
O=C(O)/C(=C\c1ccccc1OC(F)F)c1ccc(-c2ccccc2)cc1	?	?	9%	-9%
Nc1ccc(O)cc1C(=O)OCC(=O)c1ccc(C2CCCCC2)cc1	11µM*	5%	-20%	-21%
CCN(CC)CCN1C(=O)C(=O)/C(=C(/O)c2c(C)[nH]c(C(=O)OC)c2C)C1c1cccs1 (stereo not given)	0%	-2%	-2%	9%
Cc1ccc2nc(-c3ccco3)cc(C(=O)O)c2c1	7.9µM*!	/	/	/
O=S(=O)(O)c1ccc(SCc2ccccc2)nc1	?	21µM*	/	?
CC(C)COP(=O)(c1ccc(N(C)C)cc1)C(O)c1ccccn1 (stereo not given)	-4%	-2%	79µM*	6%
Cc1ccc(S(=O)(=O)N2[C@@H](c3ccc(C(C)(C)C)cc3)C(C(=O)O)=CC[C@H]2c2cccc(Cl)c2)cc1	-83%	21µM*	/	?
COc1ccc(OC)c(-n2c(-c3cccc(O)c3)n[nH]c2=S)c1	3.5µM*	27µM*	25µM*	-24%
Cc1nc(N2CCCCC2)c2c(-c3cccs3)csc2n1	1%	-8%	56µM*	-23%
O=C1C2C3C=CC(CC3)C2C(=O)N1c1ccccc1[N+](=O)[O-] (stereo not given)	-6%	-8%	56µM*	8%
CCC(=O)Nc1ccc(C(=O)CSc2nnc(-c3ccc(O)cc3)n2CC2CCCO2)cc1 (stereo not given)	?	-12%	79µM*	-3%
Cc1ccccc1-c1ccc2ncnc(N(C)Cc3ccco3)c2c1	?	/	?	32µM*
C/C(=C\c1ccco1)C1C(C#N)=C(N)Oc2n[nH]c(-c3ccc(C)cc3)c21 (stereo not given)	?	-8%	?	-5%
COc1ccc(CC(=O)Nc2nc3ccccc3s2)cc1S(=O)(=O)N1CCOCC1	-24%	21µM*	4%	?
O=C(c1cc(-c2ccco2)nc2ccccc12)N1CCN(c2ccc(F)cc2)CC1	?	-7%	25µM*	7%
CC1=C(C#N)c2nc(N)c(C#N)c(C)c2/C1=C\c1ccc(OCC(=O)O)c(Cl)c1	?	8.4µM*	?	-5%
CO/N=C(/C(=O)N[C@@H]1C(=O)N2C(C(=O)O)=C(COC(N)=O)CS[C@H]12)c1ccco1	/	/	-24%	50µM*
